Compound activity: PubChem BioAssay, several laboratories
C-LANA FP – inhibitors of KSHV LANA C-terminal domain DNA binding | hit rate 0.078% among 340,000 | inhibition, % at 9 µM | MBP-C-LANA/FAM-LBS DNA binding, fluorescence polarization;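 active = highest replicate inhibition at or above 60% at 9 µM, even if other replicates fall short; inactive = all replicates below 60% inhibition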;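 note: 0% = neutral control wells and 100% = 4 µM acridine orange control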
RTF Ca sens act – increases calcium sensitivity of human cardiac regulated thin filaments. P19429+P45379. IANBD-labeled TnC RTF fluorescence at EC20 calcium; 0% EC20 calcium, 100% full calcium. activation, % at 7.2 µM. hit rate 0.24% among 340,000;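 active = activation above the mean over all tested compounds plus 3 SD, cut at about 30% in these data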;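 note: rise in fluorescence read as greater calcium sensitivity of cardiac thin filaments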
RTF Ca sens inh – cardiac RTF calcium desensitization | IANBD-labeled cardiac RTF, Ca2+ fluorescence | inhibition, % at 7.15 µM | hit rate 0.12% among 340,000;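 active = inhibition above the mean inhibition of all tested compounds plus 3 SD, cut at about 17% in these data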;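 note: assay run at fixed EC70 calcium of 1.6 mM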
Keap1-Nrf2 PPI – Keap1-Nrf2 (human) interaction inhibition; inhibition, % at 9.4 µM; Keap1 Kelch-Nrf2 peptide fluorescence polarization, 1536-well; Q14145; hit rate 0.15% among 340,000; in the data active = inhibition above about 12%;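 note: human Keap1 Kelch domain with fluorescein labeled Nrf2 9mer peptide probe; 0% = neutral control wells and 100% = peptide positive control; higher means more block of Keap1 binding to Nrf2 peptide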
Target sequence (Q14145 whole entry, looked up, the tested form may be a part): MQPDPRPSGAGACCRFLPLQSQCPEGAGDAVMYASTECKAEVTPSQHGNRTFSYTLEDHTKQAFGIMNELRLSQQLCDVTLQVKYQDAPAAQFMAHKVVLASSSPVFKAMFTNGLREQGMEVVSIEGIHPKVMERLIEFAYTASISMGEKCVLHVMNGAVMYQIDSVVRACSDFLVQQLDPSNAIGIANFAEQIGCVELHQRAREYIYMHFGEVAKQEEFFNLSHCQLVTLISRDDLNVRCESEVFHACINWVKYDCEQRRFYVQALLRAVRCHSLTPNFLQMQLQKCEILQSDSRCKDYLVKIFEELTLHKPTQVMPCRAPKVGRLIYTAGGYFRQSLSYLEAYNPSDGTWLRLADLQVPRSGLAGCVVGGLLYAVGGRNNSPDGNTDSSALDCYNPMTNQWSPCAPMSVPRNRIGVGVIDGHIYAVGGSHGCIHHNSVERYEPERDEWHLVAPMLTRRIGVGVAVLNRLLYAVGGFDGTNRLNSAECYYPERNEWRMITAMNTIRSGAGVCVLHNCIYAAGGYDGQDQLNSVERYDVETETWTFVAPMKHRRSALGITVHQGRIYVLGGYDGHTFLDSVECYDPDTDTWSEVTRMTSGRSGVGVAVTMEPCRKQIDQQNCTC
LANA-H2B inh – blocks KSHV LANA binding to histone H2A/H2B; cell-free LANA-H2A/H2B peptide, fluorescence polarization; inhibition, % (no concentration beside the values); Q9QR71; hit rate 0.6% among 320,000; in the data active = inhibition mostly above about 10%, no sharp cut-off; inactive = mostly below about 6.7%
* = called active by the depositor; u = inconclusive; x = no result shown; + = active, no number; ! = not active in a repeat. An excerpt weighted towards active compounds, which were near 0.98% of everything screened.

SMILES	C-LANA FP	RTF Ca sens act	RTF Ca sens inh	Keap1-Nrf2 PPI	LANA-H2B inh
Cc1cc(C)nc(SCCCNCc2ccc(Br)cc2)n1	-2	32*	-1	-5	-6
CCOC(=O)/C(C#N)=C/C=C1/C=CC=CN1C	-1	2	-4	-3	1
O=[N+]([O-])c1c(Nc2ccccn2)cc(Cl)c2nonc12	1	33*	3	-11	3
COc1ccc2c(CC(=O)NCc3cccs3)coc2c1	0	2	-5	6	6
CNC(=O)NC(=O)COC(=O)c1ccccc1OCc1ccccc1	1	-5	4	4	2
CN1/C(=C/C=C(/C#N)C(N)=O)C(C)(C)c2ccccc21	11	9	-4	-15	-13
O=C(NCc1ccc(F)cc1)c1cc(S(=O)(=O)N2CCCCC2)ccc1Cl	5	0	0	-7	79*
Cc1cc(C)cc(OCC(=O)N/N=C/c2ccccn2)c1	5	3	-5	-1	8
O=C(Cc1ccc(F)cc1)Nc1cccc(-c2cn3c(n2)SCC3)c1	0	7	-3	-1	+
CC1(C)CC(=O)c2cnc(NC3CC3)nc2C1	1	4	0	-1	18*
CCc1cc2c(=O)c(-c3nc(C)cs3)coc2cc1O	-1	-1	4	3	2
CCN(CC)/C(Sc1ccccc1)=C(\C(Cl)=C(Cl)Cl)[N+](=O)[O-]	-1	-3	2	-4	70*
COc1ccc(C(CNC(=O)c2oc3c(Cl)cccc3c2C)N2CCCC2)cc1 (stereo not given)	-3	2	-12	-1	22*
CN(C)c1ccc(NC2=C([N+](=O)[O-])CS(=O)(=O)C2)cc1	1	17	-9	-4	1
CCOc1ccc2c(ccc(/C=C/c3cc(C)c4cccnc4c3O)[n+]2C)c1	-5	-6	-8	-6	x
Cc1ccc(CN2CC(C(=O)Nc3ccc(S(=O)(=O)N4CCCCC4)cc3)CC2=O)cc1 (stereo not given)	-2	2	-9	-1	1
O=C(CCC1CCCC1)NNC(=O)c1ccc(F)cc1	1	6	-13	-3	50*
Cc1ccccc1NS(=O)(=O)c1ccc2c3c(cccc13)C(=O)N2C	0	-7	4	3	3
Nc1nnc(-c2cccc(Cl)c2Cl)c(N)n1	2	-2	-3	-1	11*!
Nc1cccc2c(O)cc(S(=O)(=O)O)cc12	117*	-12	15	u	x
O=C(CCN1C(=O)/C(=C/c2cccs2)SC1=S)N1CCCCC1	5	-4	-12	0	24*
CCOc1ccc(S(=O)(=O)NCC2(N3CCCCC3)CCCCC2)cc1	1	9	3	1	x
CC(=O)c1cc(NC(=O)c2ccc(C)cc2)c(=O)oc1/C=C/N(C)C	-1	36*	-26	-5	8
O=C1CC(=O)N(Cc2ccco2)C(=S)N1	71*	-2	-8	3	-9
CCOC(=O)C1=C(C)C/C(=N\NC(=O)c2ccccc2O)CC1	2	2	3	-4	17*
SMILES	C-LANA FP	RTF Ca sens act	RTF Ca sens inh	Keap1-Nrf2 PPI	LANA-H2B inh
CCOc1ccc(CCNC(=O)C2CCCN(S(=O)(=O)N3CC(C)CC(C)C3)C2)cc1OCC (stereo not given)	0	-5	4	0	-3
CC(C)C[C@@H](CNCC(=O)[C@H](C)NC(=O)c1[nH]cnc1C(=O)N[C@H](CN)CC(C)C)NC(=O)c1nc[nH]c1C(=O)N[C@@H](C)C(=O)O	4	-1	-2	-2	x
O=C1c2cccc3c(N4CCCCC4)ccc(c23)C(=O)N1c1ccc(O)cc1	12	115*	-194	u	14
Cc1ccc(NC(=O)O/N=C/c2ccc(Br)cc2)cc1	-1	7	-4	-1	-5
CN(/N=C/c1cccc(Br)c1)C1=NS(=O)(=O)c2ccccc21	-1	4	-7	-3	-4
Cc1cccc(NC(=O)CSc2cccc3cccnc23)c1	0	-1	2	-6	5
CC(C)(C)NC(=O)C[C@H]1C[C@H](C(=O)N2CCCCC2)[C@@]2(C)c3[nH]c4ccc(Cl)cc4c3CCN2C1=O	2	-1	-6	-2	x
Cc1ccccc1-n1c(O)c(/C=C/C=Nc2ccccc2)c(=O)[nH]c1=O	-56	124*	-135	-214	-37
Cn1c(=O)cc2c3c(c(N4CCCCC4)ccc31)C(=O)c1ccccc1-2	x	x	x	x	22*
Nc1ccc2c(O)cc(S(=O)(=O)O)cc2c1	51	58*	-63	0	x
COc1cccc(C(=O)NC2CC3CCCC(C2)N3CC(=O)Nc2ccc(N(C)C)cc2)c1 (stereo not given)	1	21	2	-1	27*
COc1ccc(/C=C/c2cccc[n+]2C)c(O)c1	-5	-10	-3	-6	2
CCOC(=O)c1ccc(NC(=S)N(CCCN2CCN(C)CC2)Cc2cccs2)cc1	-4	-1	-5	1	3
O=C(Cc1ccc(Cl)cc1)N1CCc2ccccc2C1	0	5	6	-2	20*
COc1cc(CN2CCC(n3nccc3NC(=O)c3ccc4c(c3)OCO4)CC2)ccc1O	-1	-1	-1	-7	47*
O=C(NCCC1CCCCN1S(=O)(=O)c1ccccc1)C(=O)NCc1ccc(F)cc1 (stereo not given)	0	1	5	-2	1
CCOc1ccc(-c2c(C#N)c(N)nc3sc(C(=O)c4ccccc4)c(N)c23)cc1	4	1	-9	-1	11*
CCOC(=O)c1cc(NC(=O)Nc2ccccn2)c(C)nc1C	0	-8	9	0	2
O=c1ccc2cc3c([nH]c4ccc(Br)cc43)oc-2c1O	10	-32	24*	55*	-1
O=C(Cn1cnc2scc(-c3ccc(F)cc3)c2c1=O)N1CCOCC1	-3	10	-2	2	-7
CC(=O)Oc1cccc2c1C(=O)C1CC=CC(OC(C)=O)C1C2=O (stereo not given)	-4	9	-5	-1	x
O=S(=O)(/C=C/c1ccccc1)c1ccccc1	2	0	1	-1	-1
COc1cccc(NS(=O)(=O)c2ccc3c(c2)C2C=CCC2C(c2ccc(C(=O)O)cc2)N3)c1 (stereo not given)	104*	-22	11	7	3
COc1cc(C(=O)NCCCn2ccnc2)cc(OC)c1OC	-1	-6	2	-1	11*
O=C(CCc1ccccc1)Nc1ncn[nH]1	1	-2	3	3	1
C=CCOc1ccc(C2C(C(=O)c3cccs3)=C(O)C(=O)N2c2nnc(C)s2)cc1 (stereo not given)	51	44*	-43	0	12
Cc1noc(C)c1COC(=O)c1cc(S(=O)(=O)N2CCOCC2)ccc1F	-2	0	-1	2	31*
COCCNC(=O)C(c1ccc(F)cc1)N(C(=O)CCC(=O)Nc1ccccn1)c1ccc(C)cc1 (stereo not given)	0	3	4	0	2
COc1ccc(CNC(=O)CN2C(=O)c3ccccc3C2=O)cc1	3	2	-8	2	2
CCCCn1c(N)c(N(CCC(C)C)C(=O)COC(=O)c2ccc3ccccc3c2)c(=O)[nH]c1=O	1	-4	-2	-4	x
